{"source": "PubChem BioAssay (EPA / NIEHS)", "key": {"[1]": {"biological_target": "human Phosphoinositide 3-kinase alpha (PI3Ka), PIK3CA (gene 5290) (UniProt P42336)", "assay": "NVS_ENZ_hPI3Ka: NovaScreen (NVS) Enzymatic Assay for human Phosphoinositide 3-kinase alpha (PI3Ka) (AID 2283196)", "in_short": "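Duplicate single-point screen (25 uM), then singleton dose-response (max 50 uM) for compounds meeting the threshold. Cell-free kinase reaction, 1 h; fluorescent mobility-shift readout.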"}, "[2]": {"biological_target": "human Protein Tyrosine Phosphatase Non-receptor Type 1 (PTPN1), PTPN1 (gene 5770) (UniProt P18031)", "assay": "NVS_ENZ_hPTPN1: NovaScreen (NVS) Enzymatic Assay for human Protein Tyrosine Phosphatase Non-receptor Type 1 (PTPN1) (AID 2283201)", "in_short": "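Chemicals were first tested in duplicate at 25 uM, and those passing threshold went on to singleton concentration series topping at 50 uM. Recombinant enzyme, specific substrate, product separated by mobility shift, fluorescence read at 1.33 h; activity loss relative to DMSO.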"}, "[3]": {"biological_target": "Tyrosine-protein phosphatase non-receptor type 12 (Homo sapiens) (UniProt Q05209)", "sequence (Q05209 whole entry, looked up)": "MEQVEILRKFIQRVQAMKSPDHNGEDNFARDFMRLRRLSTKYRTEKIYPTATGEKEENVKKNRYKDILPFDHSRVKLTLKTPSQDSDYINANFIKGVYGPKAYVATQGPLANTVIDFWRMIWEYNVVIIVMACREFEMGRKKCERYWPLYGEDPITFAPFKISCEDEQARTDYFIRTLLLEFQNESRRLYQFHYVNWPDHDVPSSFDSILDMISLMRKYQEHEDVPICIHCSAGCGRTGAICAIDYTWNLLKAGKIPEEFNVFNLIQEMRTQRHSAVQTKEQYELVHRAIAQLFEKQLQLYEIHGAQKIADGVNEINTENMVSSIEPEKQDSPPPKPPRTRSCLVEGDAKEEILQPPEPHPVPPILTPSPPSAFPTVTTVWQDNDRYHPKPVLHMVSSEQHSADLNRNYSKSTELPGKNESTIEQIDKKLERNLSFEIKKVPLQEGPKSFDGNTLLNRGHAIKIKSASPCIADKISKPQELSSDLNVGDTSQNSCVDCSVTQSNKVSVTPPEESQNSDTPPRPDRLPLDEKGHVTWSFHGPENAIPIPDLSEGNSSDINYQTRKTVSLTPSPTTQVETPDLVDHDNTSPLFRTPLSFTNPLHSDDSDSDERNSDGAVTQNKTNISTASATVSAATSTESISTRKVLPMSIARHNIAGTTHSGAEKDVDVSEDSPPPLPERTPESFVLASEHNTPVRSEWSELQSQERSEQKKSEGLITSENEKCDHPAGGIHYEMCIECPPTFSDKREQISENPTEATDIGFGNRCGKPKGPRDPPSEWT", "assay": "NVS_ENZ_hPTPN12: NovaScreen (NVS) Enzymatic Assay for human Protein Tyrosine Phosphatase Non-receptor Type 12 (PTPN12) (AID 2283204)", "in_short": "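Single-concentration duplicates (25 uM) preceded singleton concentration-response up to 50 uM for chemicals passing threshold. Cell-free recombinant PTPN12 activity was read 1.33 h after dosing via fluorescence after mobility-shift separation; loss of signal versus DMSO.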"}, "[4]": {"biological_target": "human Protein Tyrosine Phosphatase Receptor Type C (PTPRC), PTPRC (gene 5788) (UniProt P08575)", "sequence (P08575 whole entry, looked up)": "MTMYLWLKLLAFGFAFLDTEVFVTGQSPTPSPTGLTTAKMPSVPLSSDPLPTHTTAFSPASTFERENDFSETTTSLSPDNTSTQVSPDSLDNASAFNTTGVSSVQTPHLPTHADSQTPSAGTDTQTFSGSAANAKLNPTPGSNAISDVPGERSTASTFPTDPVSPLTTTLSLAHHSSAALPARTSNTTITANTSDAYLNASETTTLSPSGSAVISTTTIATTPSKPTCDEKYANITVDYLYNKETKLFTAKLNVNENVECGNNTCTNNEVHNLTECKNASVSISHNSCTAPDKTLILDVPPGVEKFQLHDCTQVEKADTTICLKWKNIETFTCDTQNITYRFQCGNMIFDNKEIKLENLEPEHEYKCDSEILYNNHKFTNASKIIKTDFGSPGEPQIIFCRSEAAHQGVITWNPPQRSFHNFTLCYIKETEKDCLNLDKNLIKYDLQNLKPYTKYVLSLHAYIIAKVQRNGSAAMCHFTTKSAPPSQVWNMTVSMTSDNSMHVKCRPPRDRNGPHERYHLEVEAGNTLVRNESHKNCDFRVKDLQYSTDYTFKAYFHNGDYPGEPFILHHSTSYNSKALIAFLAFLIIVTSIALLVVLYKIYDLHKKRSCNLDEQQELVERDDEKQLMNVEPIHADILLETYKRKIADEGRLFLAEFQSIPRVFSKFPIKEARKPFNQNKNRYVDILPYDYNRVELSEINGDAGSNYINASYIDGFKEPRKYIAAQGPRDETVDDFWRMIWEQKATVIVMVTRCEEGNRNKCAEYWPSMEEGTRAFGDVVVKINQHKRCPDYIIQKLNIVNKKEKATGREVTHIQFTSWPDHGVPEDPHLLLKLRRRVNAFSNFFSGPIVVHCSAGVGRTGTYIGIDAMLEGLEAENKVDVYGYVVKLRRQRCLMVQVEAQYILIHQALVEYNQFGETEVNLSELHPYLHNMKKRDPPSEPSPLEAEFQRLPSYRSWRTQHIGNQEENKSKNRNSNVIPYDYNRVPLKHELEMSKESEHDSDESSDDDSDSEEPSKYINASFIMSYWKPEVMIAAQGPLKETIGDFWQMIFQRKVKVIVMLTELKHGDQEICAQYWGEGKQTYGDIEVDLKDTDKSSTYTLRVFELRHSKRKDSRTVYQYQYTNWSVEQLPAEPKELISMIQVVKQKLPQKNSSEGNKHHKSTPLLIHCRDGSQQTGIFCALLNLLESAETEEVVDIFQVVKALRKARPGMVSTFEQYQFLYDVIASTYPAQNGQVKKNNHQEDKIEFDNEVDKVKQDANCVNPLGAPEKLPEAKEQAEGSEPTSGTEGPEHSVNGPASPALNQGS", "assay": "NVS_ENZ_hPTPRC: NovaScreen (NVS) Enzymatic Assay for human Protein Tyrosine Phosphatase Receptor Type C (PTPRC) (AID 2283212)", "in_short": "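Absorbance-based phosphatase activity of human PTPRC protein extracted from yeast was measured 1 h post-dosing. Compounds first tested at 25 uM in duplicate, then those passing threshold in singleton concentration series to 50 uM.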"}, "[5]": {"biological_target": "human Protein Phosphatase, Mg2+/Mn2+ Dependent 1A (PPM1A), PPM1A (gene 5494) (UniProt P35813)", "sequence (P35813 whole entry, looked up)": "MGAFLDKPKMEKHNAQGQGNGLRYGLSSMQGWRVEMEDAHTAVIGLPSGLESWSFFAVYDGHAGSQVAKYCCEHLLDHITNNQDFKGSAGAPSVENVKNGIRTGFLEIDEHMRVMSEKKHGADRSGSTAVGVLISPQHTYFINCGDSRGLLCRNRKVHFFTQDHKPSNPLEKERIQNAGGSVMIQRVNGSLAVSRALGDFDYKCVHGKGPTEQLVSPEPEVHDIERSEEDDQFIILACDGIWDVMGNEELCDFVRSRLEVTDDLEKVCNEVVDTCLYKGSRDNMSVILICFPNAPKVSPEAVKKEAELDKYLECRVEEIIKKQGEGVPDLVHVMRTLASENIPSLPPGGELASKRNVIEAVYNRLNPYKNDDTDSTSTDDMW", "assay": "NVS_ENZ_hPPM1A: NovaScreen (NVS) Enzymatic Assay for human Protein Phosphatase, Mg2+/Mn2+ Dependent 1A (PPM1A) (AID 2283198)", "in_short": "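Primary screen in duplicate at 25 uM, with actives then titrated to a maximum of 50 uM. Recombinant PPM1A dephosphorylation of fluorescent substrate measured at 1 h, with substrate and product separated by mobility shift; inhibition fitted against DMSO.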"}, "[6]": {"biological_target": "human Rho Associated Coiled-coil Containing Protein Kinase 1 (ROCK1), ROCK1 (gene 6093) (UniProt Q13464)", "assay": "NVS_ENZ_hROCK1: NovaScreen (NVS) Enzymatic Assay for human Rho Associated Coiled-coil Containing Protein Kinase 1 (ROCK1) (AID 2283214)", "in_short": "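Compounds first run in duplicate at 25 uM against recombinant human ROCK1, then followed in concentration series. Kinase activity was read 1 h post-dosing by fluorescence with mobility-shift separation, as signal loss relative to DMSO.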"}, "[7]": {"biological_target": "human Sirtuin 1 (SIRT1), SIRT1 (gene 23411) (UniProt Q96EB6)", "sequence (Q96EB6 whole entry, looked up)": "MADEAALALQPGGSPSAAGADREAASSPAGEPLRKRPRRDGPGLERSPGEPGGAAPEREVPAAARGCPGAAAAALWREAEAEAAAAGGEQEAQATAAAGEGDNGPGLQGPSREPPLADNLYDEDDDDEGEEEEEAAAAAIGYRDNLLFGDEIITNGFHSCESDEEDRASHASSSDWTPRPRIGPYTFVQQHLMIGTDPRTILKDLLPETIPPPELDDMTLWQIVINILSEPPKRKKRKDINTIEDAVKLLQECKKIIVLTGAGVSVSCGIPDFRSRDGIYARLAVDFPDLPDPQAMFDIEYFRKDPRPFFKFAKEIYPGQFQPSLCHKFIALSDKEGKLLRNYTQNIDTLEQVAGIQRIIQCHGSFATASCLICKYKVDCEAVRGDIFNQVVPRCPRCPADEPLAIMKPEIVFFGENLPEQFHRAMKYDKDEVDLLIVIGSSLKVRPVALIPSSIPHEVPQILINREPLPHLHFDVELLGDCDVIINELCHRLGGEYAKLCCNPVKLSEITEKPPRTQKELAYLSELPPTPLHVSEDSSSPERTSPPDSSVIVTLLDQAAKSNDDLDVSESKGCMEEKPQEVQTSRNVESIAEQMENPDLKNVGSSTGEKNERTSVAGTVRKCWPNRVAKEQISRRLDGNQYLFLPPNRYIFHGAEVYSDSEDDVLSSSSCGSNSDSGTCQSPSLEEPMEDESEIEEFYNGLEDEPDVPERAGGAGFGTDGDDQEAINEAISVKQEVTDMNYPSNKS", "assay": "NVS_ENZ_hSIRT1: NovaScreen (NVS) Enzymatic Assay for human Sirtuin 1 (SIRT1) (AID 2283219)", "in_short": "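Cell-free recombinant SIRT1 with a fluorescent substrate; substrate and product separated by electrophoretic mobility shift and read by fluorescence intensity, 1 h after dosing. Primary screen at 25 uM in duplicate; hits re-run in concentration-response up to 50 uM, relative to DMSO.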"}, "[8]": {"biological_target": "human Phosphodiesterase 5 (PDE5), PDE5A (gene 8654) (UniProt O76074)", "assay": "NVS_ENZ_hPDE5: NovaScreen (NVS) Enzymatic Assay for human Phosphodiesterase 5 (PDE5) (AID 2283194)", "in_short": "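Screening began in duplicate at 25 uM, with actives taken into concentration-response. Enzyme activity of recombinant PDE5 toward its substrate was measured at 1 h by fluorescence mobility-shift detection, relative to DMSO controls.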"}, "[9]": {"biological_target": "human Protein Tyrosine Phosphatase Non-receptor Type 6 (PTPN6), PTPN6 (gene 5777) (UniProt P29350)", "assay": "NVS_ENZ_hPTPN6: NovaScreen (NVS) Enzymatic Assay for human Protein Tyrosine Phosphatase Non-receptor Type 6 (PTPN6) (AID 2283210)", "in_short": "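Recombinant human PTPN6 from SF9 cells, enzyme activity followed by fluorescence after mobility-shift separation of substrate and product at 1.33 h. Chemicals first tested at a single 25 uM in duplicate, then confirmed across concentration series; loss of signal relative to DMSO.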"}, "[10]": {"biological_target": "Serine/threonine-protein phosphatase PP1-alpha catalytic subunit (Homo sapiens) (UniProt P62136)", "sequence (P62136 whole entry, looked up)": "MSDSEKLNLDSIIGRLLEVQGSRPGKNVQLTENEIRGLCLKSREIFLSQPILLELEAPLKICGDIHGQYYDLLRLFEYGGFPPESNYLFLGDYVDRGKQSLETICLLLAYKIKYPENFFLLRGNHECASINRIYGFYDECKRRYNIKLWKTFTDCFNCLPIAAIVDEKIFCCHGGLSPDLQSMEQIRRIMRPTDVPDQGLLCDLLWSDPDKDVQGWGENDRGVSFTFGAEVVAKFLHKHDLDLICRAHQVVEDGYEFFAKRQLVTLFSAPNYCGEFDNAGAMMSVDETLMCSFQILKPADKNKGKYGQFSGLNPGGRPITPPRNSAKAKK", "assay": "NVS_ENZ_hPPP1CA: NovaScreen (NVS) Enzymatic Assay for human Protein Phosphatase 1 Aatalytic subunit Alpha (PPP1CA) (AID 2283200)", "in_short": "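Chemicals were first screened in duplicate at 25 uM, and those passing threshold (e.g. 30% inhibition) were run as concentration series to 50 uM. Cell-free recombinant protein, 1.33 h read, fluorescent substrate/product mobility-shift detection, normalised to DMSO.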"}, "[11]": {"biological_target": "human Phosphatase and Tensin Homolog (PTEN), PTEN (gene 5728) (UniProt P60484)", "sequence (P60484 whole entry, looked up)": "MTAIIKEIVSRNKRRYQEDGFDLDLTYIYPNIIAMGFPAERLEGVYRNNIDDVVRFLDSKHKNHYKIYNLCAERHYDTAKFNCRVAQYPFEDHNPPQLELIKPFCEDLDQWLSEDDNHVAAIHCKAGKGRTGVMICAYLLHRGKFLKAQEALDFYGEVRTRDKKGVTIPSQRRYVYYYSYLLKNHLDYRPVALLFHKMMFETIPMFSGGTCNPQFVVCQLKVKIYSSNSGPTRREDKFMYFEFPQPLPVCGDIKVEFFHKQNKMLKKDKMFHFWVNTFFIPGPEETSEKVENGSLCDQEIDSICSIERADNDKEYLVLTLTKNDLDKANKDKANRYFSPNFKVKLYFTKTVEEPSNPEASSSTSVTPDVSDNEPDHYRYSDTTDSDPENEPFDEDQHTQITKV", "assay": "NVS_ENZ_hPTEN: NovaScreen (NVS) Enzymatic Assay for human Phosphatase and Tensin Homolog (PTEN) (AID 2283203)", "in_short": "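Loss of fluorescent product signal after mobility-shift separation reports PTEN activity, recombinant human enzyme, 1 h after compound addition. Single 25 uM duplicate screen, then concentration-response on actives; DMSO baseline.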"}, "[12]": {"biological_target": "human Phosphodiesterase 10 (PDE10), PDE10A (gene 10846) (UniProt Q9Y233)", "sequence (Q9Y233 whole entry, looked up)": "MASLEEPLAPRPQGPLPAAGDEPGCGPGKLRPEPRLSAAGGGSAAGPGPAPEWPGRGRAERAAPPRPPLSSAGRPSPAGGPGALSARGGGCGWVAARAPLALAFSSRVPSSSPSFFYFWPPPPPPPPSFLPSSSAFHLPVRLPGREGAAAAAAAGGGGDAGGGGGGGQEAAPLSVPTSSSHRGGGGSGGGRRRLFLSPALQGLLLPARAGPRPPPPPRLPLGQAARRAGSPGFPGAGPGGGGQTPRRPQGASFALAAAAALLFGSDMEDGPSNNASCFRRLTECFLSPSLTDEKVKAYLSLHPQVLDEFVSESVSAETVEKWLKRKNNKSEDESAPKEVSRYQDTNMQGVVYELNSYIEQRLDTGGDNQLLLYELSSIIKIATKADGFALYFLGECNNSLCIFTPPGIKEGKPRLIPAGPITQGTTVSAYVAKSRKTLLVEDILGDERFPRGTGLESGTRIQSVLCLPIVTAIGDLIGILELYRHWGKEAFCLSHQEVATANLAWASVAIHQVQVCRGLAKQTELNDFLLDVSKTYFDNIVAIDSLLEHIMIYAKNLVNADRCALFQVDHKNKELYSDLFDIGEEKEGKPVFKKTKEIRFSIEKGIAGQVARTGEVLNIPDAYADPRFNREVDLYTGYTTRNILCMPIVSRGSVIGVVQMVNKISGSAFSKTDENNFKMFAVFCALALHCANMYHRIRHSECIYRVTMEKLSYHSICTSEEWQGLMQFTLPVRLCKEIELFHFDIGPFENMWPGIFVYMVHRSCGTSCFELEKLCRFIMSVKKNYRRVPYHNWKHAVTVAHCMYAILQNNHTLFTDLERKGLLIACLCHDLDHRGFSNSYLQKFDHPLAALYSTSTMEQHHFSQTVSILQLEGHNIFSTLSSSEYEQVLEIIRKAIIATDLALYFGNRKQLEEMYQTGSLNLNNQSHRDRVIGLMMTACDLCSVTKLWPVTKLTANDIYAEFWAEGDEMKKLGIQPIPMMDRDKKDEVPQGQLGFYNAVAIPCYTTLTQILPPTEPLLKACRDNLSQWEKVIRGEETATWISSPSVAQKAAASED", "assay": "NVS_ENZ_hPDE10: NovaScreen (NVS) Enzymatic Assay for human Phosphodiesterase 10 (PDE10) (AID 2283195)", "in_short": "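Fluorescence readout after mobility-shift separation of substrate and product, 1 h reaction with recombinant human enzyme. Single-concentration duplicates at 25 uM, then concentration-response up to 50 uM for chemicals reaching threshold; DMSO baseline.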"}, "[13]": {"biological_target": "Tyrosine-protein phosphatase non-receptor type 11 (Homo sapiens) (UniProt Q06124)", "assay": "NVS_ENZ_hPTPN11: NovaScreen (NVS) Enzymatic Assay for human Protein Tyrosine Phosphatase Non-receptor Type 11 (PTPN11) (AID 2283202)", "in_short": "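Compounds first tested in duplicate at 25 uM; those reaching ~30% inhibition rerun in singleton concentration-response, top 50 uM. Phosphatase activity measured after 0.5 h by fluorescence with mobility-shift separation, relative to DMSO.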"}, "[14]": {"biological_target": "cAMP-dependent protein kinase catalytic subunit alpha (Homo sapiens) (UniProt P17612)", "assay": "NVS_ENZ_hPKA: NovaScreen (NVS) Enzymatic Assay for human Protein Kinase A (PKA) (AID 2283192)", "in_short": "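Cell-free kinase activity read by fluorescence after mobility-shift separation of substrate and product, 1 h post-dosing. Single-concentration duplicate screen (25 uM) preceded singleton concentration series (top 50 uM); loss of signal versus DMSO.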"}}, "note": "Results filed as inconclusive are left out. The source made the active and inactive calls. Rule for the calls: active = hit-call score of the fitted dose curve at least 0.9, where 1 is the maximum; inconclusive = response in the unintended direction; inactive = score below 0.9."}
{"smiles": "ClC1=C(Cl)C2(Cl)C3C(Cl)C(Cl)CC3C1(Cl)C2(Cl)Cl", "note": "(stereo not given)", "values": [{"measurement": "outcome", "setting": "[1]", "result": "inactive"}, {"measurement": "outcome", "setting": "[2]", "result": "inactive"}, {"measurement": "outcome", "setting": "[3]", "result": "inactive"}]}
{"smiles": "CCCCN(CCCC)N=O", "values": [{"measurement": "outcome", "setting": "[1]", "result": "inactive"}]}
{"smiles": "Nc1ccc2ccccc2c1", "values": [{"measurement": "AC50", "setting": "[4]", "result": "12.3 µM (active)"}]}
{"smiles": "O=C(O)C(Cl)Cl", "values": [{"measurement": "outcome", "setting": "[5]", "result": "inactive"}, {"measurement": "outcome", "setting": "[3]", "result": "inactive"}]}
{"smiles": "Cc1ccc([N+](=O)[O-])cc1C", "values": [{"measurement": "outcome", "setting": "[6]", "result": "inactive"}, {"measurement": "outcome", "setting": "[7]", "result": "inactive"}]}
{"smiles": "Nc1cc2c3c(c1)C(c1ccccc1)=N[C@@H](NC(=O)c1cccnc1)C(=O)N3CC2", "values": [{"measurement": "AC50", "setting": "[8]", "result": "17.9 µM (active)"}]}
{"smiles": "[N-]=[N+]=[N-]", "values": [{"measurement": "outcome", "setting": "[8]", "result": "inactive"}, {"measurement": "outcome", "setting": "[9]", "result": "inactive"}]}
{"smiles": "CC(C)(C)c1ccc(O)cc1", "values": [{"measurement": "outcome", "setting": "[10]", "result": "inactive"}]}
{"smiles": "Cn1[nH]nnc1=S", "values": [{"measurement": "AC50", "setting": "[11]", "result": "1.08 µM (active)"}]}
{"smiles": "CC(Cl)CN(C)C", "note": "(stereo not given)", "values": [{"measurement": "outcome", "setting": "[12]", "result": "inactive"}, {"measurement": "outcome", "setting": "[11]", "result": "inactive"}]}
{"smiles": "O=[N+]([O-])c1cc(Cl)ccc1Cl", "values": [{"measurement": "outcome", "setting": "[12]", "result": "inactive"}, {"measurement": "outcome", "setting": "[11]", "result": "inactive"}]}
{"smiles": "O=P1(N(CCCl)CCCl)NCCCO1", "note": "(stereo not given)", "values": [{"measurement": "outcome", "setting": "[3]", "result": "inactive"}, {"measurement": "outcome", "setting": "[4]", "result": "inactive"}, {"measurement": "outcome", "setting": "[7]", "result": "inactive"}]}
{"smiles": "CCCCN(CCCC)SN(C)C(=O)Oc1cccc2c1OC(C)(C)C2", "values": [{"measurement": "AC50", "setting": "[4]", "result": "7.97 µM (active)"}]}
{"smiles": "O=c1ssc(Cl)c1Cl", "values": [{"measurement": "outcome", "setting": "[13]", "result": "inactive"}, {"measurement": "outcome", "setting": "[11]", "result": "inactive"}, {"measurement": "outcome", "setting": "[3]", "result": "inactive"}]}
{"smiles": "CCOc1ccc(C(C)(C)COCc2cccc(Oc3ccccc3)c2)cc1", "values": [{"measurement": "outcome", "setting": "[14]", "result": "inactive"}, {"measurement": "outcome", "setting": "[5]", "result": "inactive"}, {"measurement": "outcome", "setting": "[6]", "result": "inactive"}, {"measurement": "outcome", "setting": "[7]", "result": "inactive"}]}
{"smiles": "N#C/C=C/c1ccccc1", "values": [{"measurement": "outcome", "setting": "[12]", "result": "inactive"}]}
